Results from the supplement of paper PMC9801561.

System: Escherichia coli Nissle 1917
Assay: DuctApe activity index of respiration/growth curve (0 no growth to 9 maximum) (index 0-9); higher = more growth / nutrient utilisation, active = 3 or more; extreme values may be limits of the assay
Conditions: nutrient role: sole phosphorus source (pyruvate carbon); incubation: 48 h, 37 °C
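Also: biolog PM4 phosphorus and sulfur plates, tetrazolium violet dye reduction read in the OmniLog every 15 min, kinetic curves scored by DuctApe, each plate run in triplicate.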

DuctApe activity index, active:
Nc1nc2c(ncn2[C@@H]2O[C@H](CO)[C@@H](OP(=O)(O)O)[C@H]2O)c(=O)[nH]1 [Guanosine 3`-Monophosphate] 9, O=P(O)(O)OC(CO)CO [b-Glycerol Phosphate] 8.67, Cc1cn([C@H]2C[C@H](O)[C@@H](COP(=O)(O)O)O2)c(=O)[nH]c1=O [Thymidine 5`-Monophosphate] 8.67, O=P(O)(O)OC[C@H]1OC(O)[C@@H](O)[C@@H](O)[C@@H]1O (stereo partly drawn) [D-Mannose-6-Phosphate] 8.33

Same assay, conditions: nutrient role: sole sulfur source (pyruvate carbon); incubation: 48 h, 37 °C

DuctApe activity index, inactive:
CSC[C@H](N)C(=O)O [S-Methyl-L-Cysteine] 0.333, CC(=O)N[C@@H](CS)C(=O)O [N-Acetyl-L-Cysteine] 0.333

DuctApe activity index, active:
O=S(=O)(O)CCO [2-Hydroxyethane Sulfonic acid] 8, CSCCC(NC(C)=O)C(=O)O (racemic) [N-Acetyl-D,L-Methionine] 7, O=S(=O)(O)SSS(=O)(=O)O [Tetrathionate] 7.67, N[C@@H](CS)C(=O)NCC(=O)O 7
